Bioassay records: PubChem BioAssay, several laboratories
Compounds with a hit are over-represented: about 32% of the library has one in this group of screens.
PostGolgi ctrl – growth of the yeast control strain, post-Golgi counter-screen; 98,000 tested, 5% active; AID 738; inhibition, % at 10 µM; efflux-deficient yeast background strain, growth absorbance A615, 16 h
CYP2C9 inhib – inhibitors of human CYP2C9; P11712; inhibition, % at 5 µM; 96,000 tested, 20% active; CYP2C9 Supersomes, luciferin-H conversion, luminescence;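 active = blocking of liver enzyme CYP2C9 beyond about 50% at 5 µM, limit read from the data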
Target sequence (P11712 whole entry, looked up): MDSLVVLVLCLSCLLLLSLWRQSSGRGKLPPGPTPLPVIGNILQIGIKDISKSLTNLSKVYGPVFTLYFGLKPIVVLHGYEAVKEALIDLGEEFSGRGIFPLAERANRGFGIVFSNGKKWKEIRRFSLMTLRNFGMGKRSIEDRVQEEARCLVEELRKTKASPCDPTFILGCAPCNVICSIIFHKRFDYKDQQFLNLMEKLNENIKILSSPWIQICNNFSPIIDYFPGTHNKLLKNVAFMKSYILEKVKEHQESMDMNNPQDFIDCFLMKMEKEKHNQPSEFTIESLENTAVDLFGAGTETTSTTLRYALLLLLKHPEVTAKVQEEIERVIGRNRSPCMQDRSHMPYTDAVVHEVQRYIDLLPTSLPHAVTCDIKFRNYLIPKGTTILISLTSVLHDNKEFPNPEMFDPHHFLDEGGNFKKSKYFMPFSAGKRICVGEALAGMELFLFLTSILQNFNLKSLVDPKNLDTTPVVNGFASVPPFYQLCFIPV
CYP2C9 activ – CYP2C9 (human) activation; P11712; AID 1024; 96,000 tested, 1.4% active; activation factor at 5 µM; recombinant CYP2C9, luciferin-H conversion, luminescence; active compounds read high; factor 1 = untreated enzyme, 0 = blocked;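 active = activation factor of 2 or more for CYP2C9 at a 5 µM dose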
CYP2C19 activ – activators of human cytochrome P450 2C19; P33261; recombinant CYP2C19, luciferin-H EGE luminescence; active compounds read high; 0 = fully inhibited enzyme, 1 = untreated enzyme; activation factor at 5 µM; 96,000 tested, under 10 active; AID 1025;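 active = activation factor of at least 2 at 5 µM in the primary screen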
PostGolgi yeast – growth inhibition of a yeast mutant, post-Golgi transport screen | post-Golgi transport phenotypic cell assay | inhibition, % at 10 µM | 98,000 tested, 0.9% active | AID 739;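 also: yeast cells grown in 1536-well plates; yeast grown about 18 h at 30C before absorbance read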
CYP2C19 inhib – blocks human cytochrome P450 2C19; inhibition, % at 5 µM; 96,000 tested, 21% active; CYP2C19 Supersomes, luciferin-H EGE luminescence, 30 min; P33261; AID 778;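 active = CYP2C19 inhibition above a set limit at 5 µM in the primary screen, cut at about 50% in these data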
Numbers stand for hits; n = inactive. Rule as the data show it, unless noted: active = inhibition above about 30%; inactive = the rest.

SMILES	PostGolgi ctrl	CYP2C9 inhib	CYP2C9 activ	CYP2C19 activ	PostGolgi yeast	CYP2C19 inhib
Oc1ccc(Nc2nc(-c3ccc4ccccc4c3)cs2)cc1	82	n	n	n	93	n
CCC(=O)N1CCN(c2ccc(NC(=O)COc3ccccc3Cl)cc2)CC1	n	71	n	n	n	81
COc1ccc(NC(=O)/C=C/c2cc(Br)ccc2OC)cc1	n	n	n	n	n	n
CCOC(=O)C1=C(c2ccccc2)NC(SCC)=C(C#N)C1c1cccnc1 (stereo unspecified)	n	69.6	n	n	n	n
CC(C)COc1ccc(C(=O)OC2CC(C)(C)OCC2CN(C)C)cc1 (stereo unspecified)	n	n	n	n	n	n
CCCS(=O)(=O)N1CCN(C(=O)c2cccc(OC)c2)CC1	n	n	n	n	n	77.7
Cc1ccc(NC(=O)c2c(Cl)n(C)c3ccccc23)cc1	n	n	2.1	n	n	n
CCn1c(C)nc2cc(-c3nnc(-c4c(-c5ccccc5)noc4C)o3)ccc21	n	n	n	n	n	n
COc1ccc2[nH]c3ccccc3c2c1	n	n	n	n	n	55
O=C(Cn1nnc(-c2cccc(C(F)(F)F)c2)n1)N1CCCCCC1	n	n	4.2	n	n	56.8
OCCCCNCc1ccc(OCc2ccc(Cl)cc2Cl)cc1	n	n	n	n	51	n
CC(=O)Nn1c(COc2ccccc2C)nc2ccccc2c1=O	n	77.0	n	n	n	75.7
CC1CCN(Cc2nc3c(c(=O)n(C)c(=O)n3C)n2CCCc2ccccc2)CC1	n	n	n	n	n	n
CC(C)C1C(=O)NC(=S)N1S(=O)(=O)c1ccc(C(C)(C)C)cc1 (stereo unspecified)	n	n	n	n	n	n
COCCSc1ccccc1C(=O)NCc1ccc(S(N)(=O)=O)cc1	n	n	n	n	n	n
C#CCNc1nc(CC)nc2c1nnn2Cc1ccccc1F	n	n	n	n	n	52
CCCCc1cc(=O)oc2cc(OCc3nn[nH]n3)c(Cl)cc12	n	80.3	n	n	n	n
O=C(c1sc2ccccc2c1Cl)N(Cc1ccccc1Cl)C1CCS(=O)(=O)C1 (stereo unspecified)	31	85	n	n	n	n
COc1ccc(Cl)cc1N(C)C(=O)CCc1nc(-c2ccc(C)cc2)no1	33.0	93.8	n	n	n	91.5
Cc1ccccc1NC(=O)COC(=O)CN1C(=O)NC(C)(C)C1=O	n	n	n	n	n	n
COc1cccc(-c2ccc(-c3noc(-c4ccccc4F)n3)c(OC)n2)c1	n	61	n	n	n	n
COCCn1c(SCC(=O)Nc2ccc(NC(=O)c3ccco3)c(OC)c2)nc2ccccc2c1=O	n	n	n	n	n	n
O=C(Cn1nnc(-c2ccncc2)n1)N1CCc2ccccc21	n	69.9	n	n	n	n
CSc1ccccc1NC(=O)c1ccncc1	n	n	n	n	n	66
CCC(=O)Nc1ccc(F)c(Cl)c1	n	n	n	n	n	n
SMILES	PostGolgi ctrl	CYP2C9 inhib	CYP2C9 activ	CYP2C19 activ	PostGolgi yeast	CYP2C19 inhib
CCn1c(CC(=O)Nc2ccc(C)c(Cl)c2)nnc1SCCOc1ccc(OC)cc1	n	n	n	n	n	n
COC(=O)c1sccc1NC(=O)c1ccoc1C	n	n	n	n	n	n
COc1cc(C2C(C(C)=O)=C(O)C(=O)N2c2ccc(C)cc2)ccc1O (stereo unspecified)	n	n	n	n	n	n
Cc1cc(C(=O)NCc2cccs2)cs1	n	n	n	n	n	73
O=C1CCc2cc(S(=O)(=O)N3CCN(c4cccc(C(F)(F)F)c4)CC3)ccc2N1	n	n	n	n	n	n
CCOc1ccc(N2C(=O)NC(Cc3c[nH]c4ccccc34)C2=O)cc1 (stereo unspecified)	n	n	n	n	n	n
Cc1ccccc1NC(=O)CCC(=O)OCCCC(F)(F)C(F)(F)F	n	n	n	n	n	n
CC(C)CCOC(=O)C1C2C=CC3(CN(Cc4cccs4)C(=O)C13)O2 (stereo unspecified)	n	n	n	n	n	n
COC(=O)CSc1nnc(CNC(=O)Cc2ccccc2)n1C	n	n	n	n	n	n
CC(C)(C)C(=O)CC1(O)C(=O)N(Cc2ccccc2)c2ccccc21 (stereo unspecified)	n	54	n	n	n	72
COc1ccc(N2CCN(CCCNS(=O)(=O)c3c(C)noc3/C=C/N(C)C)CC2)cc1	n	62	n	n	n	n
COCCNC(=O)C(C)N(c1ccc(OC)cc1)S(C)(=O)=O (stereo unspecified)	n	n	n	n	n	n
Cc1ccc(-c2nnn(CC(=O)N3CCCc4ccccc43)n2)cc1	n	n	n	n	n	n
Cc1ccc2c(c1)N(C(=O)CSc1nncn1C)C(C)(C)c1ssc(=S)c1-2	n	n	n	n	n	67
